Measurements as given in PubChem BioAssay AID743049 (Broad Institute, 2013).
Entries with a potency or affinity are not part of this list. Records with an inconclusive call do not appear. Calls of active or inactive are those of the source. No rule for the calls is given here.

Assay: cytotoxicity dependent on PAX8, dose response, cell-based, plate reader, dry powder (AID 743049)
Conditions: PAX8-dependent cancer cell viability; series mostly up to 50 µM

Cc1ccccc1CNC(=O)C1CCCN(c2nnc(C)c3c(C)n(-c4ccccc4)nc23)C1 (configuration not stated)
outcome: inactive

COc1ccccc1C#Cc1ccc([C@@H]2[C@@H](C#N)N(C(=O)C3CCCCC3)[C@H]2CO)cc1
outcome: inactive
